In PubChem BioAssay (EPA / NIEHS):
Calls of active or inactive are those of the source. How the source made its calls: active means hit-call score of the fitted dose curve at least 0.9, where 1 is the maximum; inactive means score below 0.9.

Assay: ATG_ERE_CIS: Attagene CIS-FACTORIAL HepG2 Assay for Estrogen Response Element (ERE) (AID 2282940)
Settings: HepG2 ERE cis-reporter, Attagene RNA transcript; actives raise or lower the signal
Description: ATG_CIS is a cell-based, multiplexed-readout assay that uses HepG2, a human liver cell line, with measurements taken at 24 hours after chemical dosing in a 24-well plate.ATG_ERE_CIS is one of 52 assay component(s) measured or calculated from the ATG_CIS assay. It is designed to make measurements of mRNA induction, a form of inducible reporter, as detected with fluorescence intensity signals by Reverse transcription polymerase chain reaction (RT-PCR) and Capillary electrophoresis technology.Data from the assay component ATG_ERE_CIS was analyzed into 1 assay endpoint. This assay endpoint, ATG_ERE_CIS, was analyzed with bidirectional fitting relative to DMSO as the negative control and baseline of activity. Using a type of inducible reporter, measures of mRNA for gain or loss-of-signal activity can be used to understand the reporter gene at the transcription factor-level as they relate to the gene ESR1. Furthermore, this assay endpoint can be referred to as a primary readout, because this assay has produced multiple assay endpoints where this one serves a reporter gene function. To generalize the intended target to other relatable targets, this assay endpoint is annotated to the nuclear receptor intended target family, where the subfamily is steroidal.
Human liver HepG2 cells are transiently transfected with multiple reporter transcription units (MRTUs) in 6-well plates using FuGene 6 reagent (Roche; 3 ml FuGene/1 mg DNA). The MRTU constructs are regulated by a cis-regulating element (promoter). […] A major difference between the CIS and TRANS system is that in CIS activities of endogenous TFs are measured, whereas the TRANS assay evaluates changes in activities of exogenous, chimeric NR-Gal4 proteins. […] At the end of 24 hour incubation, total RNA was isolated using TriZol reagent (Invitrogen). The isolated RNA is then reverse-transcribed using oligo(dT) primer and Mo-MLV reverse transcriptase (Invitrogen) with DNAse I (Ambion) treatment for 30 min. The one-tenth of the produced cDNA was amplified by PCR using Taq DNA polymerase (Invitrogen) and two reporter sequence-specific primers. The PCR products were fluorescently labeled by primer extension with 6-arboxyfluorescein (6-FAM) 5'-labeled reporter sequence-specific primer (2 min at 95 C, 20 s at 68 C and 10 min at 72 C) and these products were digested with 5U of HpaI (New England Biolabs) for 2h at 37 C. The fragments were purified using Qiaquick PCR columns (Qiagen), analyzed on an ABI 3130xL genetic analyzer (Applied Biosystems) with peak positions identified by using a set of X-rhodamine (ROX)-labeled MapMarker1000 molecular weight standards (BioVentures). The raw capillary electrophoresis data was processed using Attagraph software (Attagene).
For `CCO[Si](CCC#N)(OCC)OCC`, the outcome was “inactive”.
With `CC1(C)CC(=O)CC(C)(C)N1` the outcome was “inactive”.
With `CCCCC(CC)COCCO` (stereo not given) the outcome was “inactive”.
For `CC(=O)CC(C)(C)C1CCCCC1`, the outcome was “inactive”.
For `CC(O)CNCC(C)O` (stereo not given), the outcome was “inactive”.
For `CCCCCCCCCO`, the outcome was “inactive”.
For `N=C1N=C(N)c2ccccc21`, the AC50 was 18.1 µM (active).
With `CC/C=C\CCCCO` the outcome was “inactive”.
With `CCOC(=O)C=Cc1ccccc1` the outcome was “inactive”.
With `O=S(=O)(O)CCCN1CCOCC1` the outcome was “inactive”.
In the case of `Nc1ccn([C@H]2CC[C@@H](CO)O2)c(=O)n1`, the outcome was “inactive”.
For `C=C(C)C(=O)OCCC(C)OC(=O)C(=C)C` (stereo not given), the outcome was “inactive”.
In the case of `COc1ccccc1NC(=O)CC(C)=O`, the outcome was “inactive”.
In the case of `CC1=CC(O)CC(C)(C)C1` (stereo not given), the outcome was “inactive”.
For `N#CCCNCCC#N`, the outcome was “inactive”.
For `NC(=O)c1c(Cl)cccc1Cl`, the outcome was “inactive”.
With `CCOC(=O)CC1(C)OCC(C)O1` (stereo not given) the outcome was “inactive”.
For `CCCCCCCCCCO[C@@H]1O[C@H](CO)[C@@H](O)[C@H](O)[C@H]1O`, the outcome was “inactive”.
With `NC(N)=NC(N)=NCCc1ccccc1` the outcome was “inactive”.
With `O=C1CCCCCCCCCCCC(=O)OCCO1` the outcome was “inactive”.
In the case of `CC/C=C\CCOC(=O)C(C)C`, the outcome was “inactive”.
With `CCCCOCCOCCOCCO` the outcome was “inactive”.
In the case of `CCCCCC1CCC(=O)O1` (stereo not given), the outcome was “inactive”.
In the case of `CC1=CC(C)C(C=O)C(C)C1` (stereo not given) (tested in a mixture with another compound), the outcome was “inactive”.
With `CC(=O)C1=C(C)[C@@H]2C[C@@]3(C1)[C@H](C)CC[C@H]3C2(C)C` the AC50 was 68.1 µM (active).
For `FC(F)(F)c1ccc(Cl)c(Cl)c1`, the outcome was “inactive”.
In the case of `O=C1OC2(c3ccc(O)cc3Oc3cc(O)ccc32)c2ccccc21`, the outcome was “inactive”.
For `O=S1(=O)CC=CC1`, the outcome was “inactive”.
For `C=CCOCC(O)CO` (stereo not given), the outcome was “inactive”.
In the case of `CN(C)C(=O)Nc1ccccc1`, the outcome was “inactive”.
With `CC(C)C(=O)c1ccccc1` the AC50 was 0.5 µM (active).
With `O=c1cc(-c2ccc(O)cc2)oc2cc(O)cc(O)c12` the AC50 was 1.18 µM (active).
For `CC(C)(O)C(=O)c1ccc(OCCO)cc1`, the outcome was “inactive”.
With `CCCCCCCCSCc1cc(C)c(O)c(CSCCCCCCCC)c1` the outcome was “inactive”.
With `CC(=O)OCC=C(C)CCC=C(C)CCC=C(C)C` the AC50 was 25.1 µM (active).
For `O=S(=O)(O)c1cc(S(=O)(=O)O)c2c(N=Nc3ccccc3)c(O)ccc2c1`, the outcome was “inactive”.
With `CCC(C)(CCCC(C)C)OC(C)=O` (stereo not given) the outcome was “inactive”.
With `c1ccc(Sc2ccccc2)cc1` the AC50 was 63.5 µM (active).
For `CC1COC(=O)O1` (stereo not given), the outcome was “inactive”.
For `CC(C)(O)CCc1ccccc1`, the outcome was “inactive”.
